Screening data from PubChem.
A selection: hits, their analogues and other compounds. The true share with any hit is near 4.6%.
HSF1 inhib: HSF1 inhibitors in luciferase reporter cells, primary screen, cell-based, NIH3T3, luminescence | NIH3T3-HGL HSE-luciferase, MG132-induced, luminescence 8 h; active compounds read low | activity change, negative = inhibition, % at 7.5 µM (by protocol) | 300,000 tested, 0.77% active | AID 2098, 2009;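 active = more than half of replicate wells show activity change below -50%, luminescence cut by over half; inconclusive = some wells, but at most half, below -50%; inactive = no replicate well below -50%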;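 also: luciferase reports HSF-1 transcriptional activity via heat shock element; 0% = median of DMSO wells and -100% = zero luminescence signal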
AHR act: AHR activators, primary screen, cell-based, luminescence, luciferase reporter, human. Aryl hydrocarbon receptor (Homo sapiens), P35869. AHR-responsive luciferase reporter cells. activation, % at 5 µM. 320,000 tested, 2.5% active; in the data active = activation above about 47%;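 also: 0% = vehicle wells and 100% = reference agonist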
Target sequence (P35869 whole entry, looked up): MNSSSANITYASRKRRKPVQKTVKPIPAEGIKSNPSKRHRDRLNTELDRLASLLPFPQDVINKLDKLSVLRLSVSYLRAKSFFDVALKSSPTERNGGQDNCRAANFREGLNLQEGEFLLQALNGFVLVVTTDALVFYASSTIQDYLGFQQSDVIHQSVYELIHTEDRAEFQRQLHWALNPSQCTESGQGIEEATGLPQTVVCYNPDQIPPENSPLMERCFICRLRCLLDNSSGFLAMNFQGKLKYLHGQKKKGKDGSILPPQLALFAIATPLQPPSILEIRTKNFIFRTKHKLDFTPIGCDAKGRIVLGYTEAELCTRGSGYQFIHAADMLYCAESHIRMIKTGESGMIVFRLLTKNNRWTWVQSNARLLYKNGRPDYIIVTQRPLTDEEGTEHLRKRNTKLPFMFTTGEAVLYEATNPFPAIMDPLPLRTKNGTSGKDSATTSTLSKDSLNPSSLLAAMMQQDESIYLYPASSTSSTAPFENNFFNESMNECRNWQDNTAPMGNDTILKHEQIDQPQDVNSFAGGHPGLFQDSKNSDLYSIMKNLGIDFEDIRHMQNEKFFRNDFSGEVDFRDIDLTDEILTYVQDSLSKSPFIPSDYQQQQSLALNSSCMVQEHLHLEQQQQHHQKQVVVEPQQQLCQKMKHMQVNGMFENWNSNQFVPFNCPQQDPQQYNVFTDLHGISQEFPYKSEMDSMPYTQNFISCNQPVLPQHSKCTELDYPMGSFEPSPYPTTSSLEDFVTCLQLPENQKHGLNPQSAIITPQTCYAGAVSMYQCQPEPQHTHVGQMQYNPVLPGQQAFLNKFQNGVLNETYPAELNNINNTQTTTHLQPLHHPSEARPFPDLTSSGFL
FXN GAA850 act: FXN promoter activators, primary screen, cell-based, luciferase luminescence, HEK293 lucGAA850; HEK293 lucGAA850 FXN promoter luciferase reporter, 24 h; percent of 10 µM SAHA response; AID 540364, 2011; activation, % at 6 µM; 360,000 tested, 0.56% active;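 active = activation above the average of all compounds screened plus 3 SD, cutoff fixed separately per campaign, cut at about 7.5% in these data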;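 also: 0% = DMSO wells and 100% = 10 µM SAHA wells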
HSF-1 act: HSF-1 activators, primary screen, NIH3T3-HGL cells, MG132 stress, luminescence, single point; NIH3T3-HGL HSF-1 luciferase reporter, 8 h; 100% = twice DMSO control signal; activation, % at 9 µM; 300,000 tested, 1.7% active;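 active = mean replicate activation of at least 50% with a set share of replicates each reaching 50%; inconclusive = only one of those two conditions met; inactive = mean below 50% and too few replicates reaching it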;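 also: 0% = median of the neutral control wells and 100% = twice that signal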
* marks the source's active call; other numbers are inactive results; ? = inconclusive; · = not tested or not shown.

SMILES	HSF1 inhib	AHR act	FXN GAA850 act	HSF-1 act
Cc1oc(-c2ccc(Cl)cc2)cc1-c1nn2c(-c3ccoc3C)nnc2s1	2	52*	2	-13
COc1cc(/C=N/NC(=S)NC2CC3CCC2C3)ccc1O (configuration not stated)	36	6	3	57*
Cc1ccc(S(=O)(=O)N2CCC(C(=O)N3CCN(Cc4ccccc4)CC3)CC2)cc1	·	-1	1	·
O=C(COc1ccccc1)c1cn(CC(=O)N2CCCC2)c2ccccc12	6	5	0	31
CCOC(=O)c1c2n(c3ccc(OC(C)=O)cc13)CCC2	2	48*	0	-4
Cc1cc(N2CCN(C)CC2)n2nc(-c3ccc(Cl)cc3)nc2n1	6	3	3	-10
Cc1nc(C)c(-c2csc(Nc3ccc(F)cc3)n2)s1	40	35	6	65*
CC(C)N(CCC(=O)c1ccc2ccccc2c1)Cc1ccccc1	·	-2	-6	·
COc1c2ccc(OCC/C(C)=C/C(=O)C=C(C)C)cc2nc2occc12	·	76*	1	·
Cc1ccc(-c2cnn3c(N4CCOCC4)cc(C)nc23)cc1	-68*	·	-4	-68
N/C(=N\OC(=O)Cc1ccc(Cl)cc1)c1ccccn1	6	1	3	8
COc1ccc(-c2nc3ccccc3n2OCC(=O)O)cc1	26	3	4	32
O=C(CSc1nnc(-c2ccc3c(c2)OCO3)o1)Nc1ncc(C(F)(F)F)cc1Cl	7	1	1	-5
Cc1[nH]n(-c2ccc(F)cc2)c(=O)c1C=Nc1ccc(S(=O)(=O)N(C)C)cc1	2	22	-3	-5
O=c1c2c3c(sc2ncn1/N=C/c1ccc([N+](=O)[O-])o1)CCCC3	177	2	2	266*
CC1=C(C(=O)Nc2ccccc2C)C(c2cccs2)NC(=S)N1 (configuration not stated)	-51*	0	3	-62
Cc1ccnc(NC(=O)Nc2ccc(F)cc2)c1	29	12	4	61*
CCC(C)n1c(SCC(=O)NC(=O)c2cccn2C)nc2ccccc2c1=O (configuration not stated)	-1	6	0	13
Cc1sc(NC(=O)c2ccco2)c(C(c2ccc(F)cc2)N2CCN(C)CC2)c1C (configuration not stated)	16	2	-4	32
c1ccc(-c2cn3c4c(sc3n2)CCCC4)cc1	36	66*	-5	20
CN1CCN(c2ccccc2NC(=O)c2ccc(-c3ccc(Cl)c(Cl)c3)o2)CC1	0	63*	3	9
COc1cc(/C=C/C(=O)c2ccc3c(c2)OCCO3)cc(OC)c1OC	147	6	-4	190*
O=C(CSc1ccc(-c2ccccn2)nn1)NCc1ccc(F)cc1	3	3	2	3
CCCc1nc2ccc(NC(=O)c3cccs3)cc2c(=O)n1Cc1ccccc1Cl	19	1	0	61*
CCC(C)(C)n1nnnc1CN1CCC(c2nc3ccc(C)cc3[nH]2)CC1	5	16	0	5
SMILES	HSF1 inhib	AHR act	FXN GAA850 act	HSF-1 act
Cc1ccc(NC(=O)c2ccc3nc[nH]c3c2)cc1C	16	64*	3	31
COC(=O)c1cccc(CSc2nc3ccccc3[nH]2)c1	25	-9	5	55*
Cc1cc(=O)[nH]c(SCC(=O)N2CCN(S(=O)(=O)c3ccccc3)C2)n1	4	-2	1	21
O=C(Nc1ccccc1N1CCOCC1)c1ccc(Cl)nc1	2	60*	2	7
CCOC(=O)c1cnc2c(cnn2C)c1NCCCN(C)C	-8	-1	2	0
Cc1cccc(C)c1NC(=O)CNC(=O)Cc1c[nH]c2ccccc12	0	6	2	-3
O=C(CN1CCCCCC1)N/N=C/c1ccc(Cl)c(Cl)c1	3	18	2	4
COc1cc2c(cc1OC)CN(Cc1cc(=O)oc3cc(C)c(C)cc13)CC2	4	12	1	33
Cc1cc(N2CCN(C(=O)c3ccco3)CC2)n2ncc(-c3ccccc3)c2n1	10	31	4	23
O=C(Nc1ccc(Cl)c(-c2nc3ccccc3[nH]2)c1)c1cccnc1	-6	52*	0	-4
Cc1ccc(NC2(C(F)(F)F)N=C(c3ccccc3)NC2=O)nc1 (configuration not stated)	1	2	1	18
O=C(CCS(=O)(=O)c1ccccc1)Nc1cccc(-c2nc3ccccc3s2)c1	20	68*	5	20
COC(=O)Cn1c(C)nc(=O)c(-c2ccccc2)c1C	-5	4	2	-6
Cn1cc(C=O)c(-c2ccc3c(c2)OCCCO3)n1	42	2	-1	89*
COc1ccc(-c2cc(C(=O)Nc3ccccc3F)on2)cc1	35	-6	0	54*
S=C(N/N=C/c1ccc2c(c1)OCO2)NC1CC2CCC1C2 (configuration not stated)	22	68*	5	39
NC(=O)c1ccccc1NC(=O)/C=C/c1c(Cl)cccc1Cl	40	8	-3	83*
O=C(O)C(=O)Nc1ccc(NC(=O)C(c2ccccc2)c2ccccc2)cc1	-55*	·	2	-66
C[C@H](CO)N1C[C@H](C)[C@@H](CN(C)S(=O)(=O)c2cccs2)Oc2ccc(NC(=O)C3CC3)cc2C1=O	·	0	-3	·
Cc1csc(N/N=C/c2c(F)cccc2Cl)n1	-2	57*	1	8
CCOC(=O)c1ccccc1NC(=O)CSc1nccn1C	-5	6	0	6
COc1ccc(C(N)=O)cc1NC(=O)c1cccc(F)c1	-4	61*	2	-5
Cc1nc2nc(-c3ccc(Cl)cc3)nn2c(C)c1Cl	4	53*	·	-3
CCCc1cc(=O)[nH]c(SCC(=O)Nc2nc(-c3ccccc3)cs2)n1	12	8	-2	26
COc1ccc(NC(=S)N(CCO)Cc2cc3c(C)cc(C)cc3[nH]c2=O)cc1	8	59*	3	-5
Cc1ccc(NC(=O)c2cc(C)n(-c3ccccc3)c2C)cc1	-82*	-15	-13	-83
CCn1c(SCC(=O)Nc2cccc(OC)c2)nc2ccccc2c1=O	3	·	2	5
CCCc1ccc(OCc2nc(-c3ccc(NC(=O)c4ccco4)cc3)no2)cc1	16	4	3	16
